In PubChem BioAssay:
The source made the active and inactive calls. No rule for the calls is given here.

Molecular target: Pantothenate synthetase (Mycobacterium tuberculosis (strain ATCC 25618 / H37Rv)) (UniProt P9WIL5)
Test: Recombinant Mtb pantothenate synthetase (PanC) inhibitors, coupled enzyme, confirmatory (AID 375);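 also: 0% = full reaction with vehicle and 100% = no enzyme background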
Settings: coupled enzyme assay; at 10 µM, stronger effect = higher value

Chain of Pantothenate synthetase (Mycobacterium tuberculosis (strain ATCC 25618 / H37Rv)) (P9WIL5 whole entry, looked up): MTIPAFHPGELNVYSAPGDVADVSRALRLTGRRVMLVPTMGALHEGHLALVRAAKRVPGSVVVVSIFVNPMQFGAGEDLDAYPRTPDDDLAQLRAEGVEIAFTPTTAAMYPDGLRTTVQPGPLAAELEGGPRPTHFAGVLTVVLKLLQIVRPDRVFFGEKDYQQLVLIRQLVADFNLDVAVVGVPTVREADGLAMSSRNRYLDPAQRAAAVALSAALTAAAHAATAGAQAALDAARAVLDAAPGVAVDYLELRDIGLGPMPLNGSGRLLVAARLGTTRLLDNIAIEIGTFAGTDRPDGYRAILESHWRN

SMILES	inhibition
Cc1noc(C)c1COc1cccc(C(=O)Nc2ccc(C#N)cc2)c1	0% (inactive)
COc1cccc(/C(O)=C2/C(=O)C(=O)N(CCN3CCOCC3)C2c2cccnc2)c1 (centres undefined)	1% (inactive)
O=C1c2ccccc2C(=O)N1c1cccc(-c2nc3ccccc3o2)c1	7% (inactive)
COC(=O)c1ccccc1S(=O)(=O)N(CCCO)Cc1cc2c(C)ccc(C)c2[nH]c1=O	2% (inactive)
CNC(=O)c1ccc2nc(NC(C)=O)sc2c1	0% (inactive)
CCSc1nnc(NC(=O)c2csc(C)c2)s1	1% (inactive)
Cc1ccc(-c2cc3nc4c(c(=O)n3[nH]2)CCCC4)cc1	6% (inactive)
CCc1cc2c(=O)c(-c3ccc4c(c3)OCCO4)coc2cc1OC(=O)c1ccco1	0% (inactive)
Cc1ccc(C(=O)NC2CC3CCCC(C2)N3C(=O)NC2CCCCC2)cc1 (centres undefined)	8% (inactive)
Cc1ccccc1NC(=O)c1c(F)c(F)c(F)c(F)c1F	0% (inactive)
COc1ccc(N2C(N)=C(C#N)C(c3cccnc3)C3=C2CC(C)(C)CC3=O)cc1 (centres undefined)	0% (inactive)
COCCNC(=O)C(c1cccs1)N(C(=O)Cn1nnc2ccccc21)c1ccccc1 (centres undefined)	6% (inactive)
Cc1cccc(-n2c(SCc3cc(=O)n4ccsc4n3)nc3ccccc32)c1	0% (inactive)
O=c1c(-c2ccc(F)cc2)coc2c3c(ccc12)OCCO3	11% (inactive)
O=C(NCCN1CCOCC1)C1CCC(=O)N1Cc1ccccc1Cl (centres undefined)	0% (inactive)
CCn1c(SCC(=O)Nc2cc(NC(C)=O)ccc2OC)nnc1-c1ccccn1	2% (inactive)
Cc1cc(N2CCOCC2)nc2ccc(NC(=O)C3CCC(C)CC3)cc12 (centres undefined)	0% (inactive)
Cc1cc2c(c(=O)o1)C(C13C=CC(CC1)C3)C(C#N)=C(N)O2 (centres undefined)	0% (inactive)
CCC(C)C(NC(=O)C1CCC(C)CC1)C(=O)NCc1cccnc1 (centres undefined)	6% (inactive)
CCN(CC)CCNC(=O)C1CCN(S(=O)(=O)N2CCCCC2)CC1	0% (inactive)

SMILES	inhibition
O=C(CSc1nnnn1Cc1ccccc1)Nc1ccc2c(c1)OCO2	1% (inactive)
Cc1nnc(SCC(=O)Nc2cc(C(F)(F)F)ccc2N2CCOCC2)o1	0% (inactive)
CNCCC=C1c2ccccc2CCc2ccccc21	0% (inactive)
CCN(C(=O)COC(=O)c1cc(C)n(-c2ccc(F)cc2)c1C)C1CCS(=O)(=O)C1 (centres undefined)	1% (inactive)
CC(C)CNC(=O)C1CC(=O)OC12CCCCC2 (centres undefined)	5% (inactive)
Nc1nc(CN2CCN(Cc3ccc4c(c3)OCO4)CC2)nc(Nc2ccccc2)n1	0% (inactive)
C=CCn1c(SCC(=O)c2ccccc2)nnc1-c1ccc2c(c1)OCO2	0% (inactive)
CCc1ccc(NC(=O)c2cc(-c3ccco3)on2)cc1	4% (inactive)
CCOC(=O)C(C(C)=O)c1nc(C)nc2c1nnn2Cc1ccccc1Cl (centres undefined)	0% (inactive)
COCCN1CN(S(=O)(=O)c2ccccc2)c2nc3ccccc3nc21	0% (inactive)
CCOC(=O)c1ccc2nc(NC(NC(C)=O)(C(=O)OC)C(F)(F)F)sc2c1 (centres undefined)	2% (inactive)
CCOc1ccccc1C(=O)N1CCN(c2cccc(Cl)c2)CC1	0% (inactive)
CCc1ccccc1NC(=O)CSc1ncn[nH]1	0% (inactive)
CCOC(=O)c1sc2nc(NC(=O)C(C)(C)C)sc2c1C	8% (inactive)
CCN(CC)CCCN1C(=O)C(O)=C(C(C)=O)C1c1cccc(OC)c1 (centres undefined)	0% (inactive)
CCN1C(=O)OC2(CCCCC2)C1(C)O (centres undefined)	0% (inactive)
N#CC1=C(N)n2c(s/c(=C\c3ccco3)c2=O)=C(C#N)C1c1ccco1 (centres undefined)	0% (inactive)
COC(=O)C1=C(CSCc2ccco2)NC(=O)NC1c1cc(C)ccc1C (centres undefined)	3% (inactive)
Cc1nnc(SCC(=O)N2CCC(C(=O)Nc3nccs3)CC2)n1Cc1ccccc1	0% (inactive)
